Assay results taken from PubChem BioAssay (NCI).
Compounds without any hit were thinned out: in the full panel of roughly 79,000, 15% have a hit. Cut-off read from the data, not from the text of the source: active = growth inhibition above about 70%; inactive = the rest.

Key:
[1] = NCI Yeast Anticancer Drug Screen. Data for the rad50 strain (AID 155);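 note: 0% = growth of vehicle-only cultures of the same strain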; details: S. cerevisiae rad50 strain growth inhibition; at 50.0 µM; stronger effect = higher value
Outline: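 Inhibition values express reduced yeast growth in compound-treated cultures relative to vehicle-treated controls.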

[2] = NCI Yeast Anticancer Drug Screen. Data for the mec2-1 strain (AID 157); details: S. cerevisiae mec2-1 strain, at 50.0 µM, stronger effect = higher value
Outline: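 Mutant yeast (mec2-1) grown with compound; growth inhibition relative to vehicle control reported.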

[3] = NCI Yeast Anticancer Drug Screen. Data for the sgs1 mgt1 strain (AID 161);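 note: 0% = growth of cultures given vehicle only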; details: S. cerevisiae sgs1 mgt1 strain, at 50.0 µM, stronger effect = higher value
Outline: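 Compounds are added to genetically altered yeast, and growth is compared with cultures given vehicle alone to give percent inhibition.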

[4] = NCI Yeast Anticancer Drug Screen. Data for the cln2 rad14 strain (AID 165);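 note: 0% = growth equal to vehicle treated cultures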; details: S. cerevisiae cln2 rad14 strain, at 50.0 µM, stronger effect = higher value
Outline: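 Readout is yeast growth inhibition versus vehicle-treated controls, using a strain with cln2 and rad14 alterations exposed to compound.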

[5] = NCI Yeast Anticancer Drug Screen. Data for the bub3 strain (AID 167); details: S. cerevisiae bub3 mutant strain, at 50.0 µM, stronger effect = higher value
Outline: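 Steps: expose the mutant yeast strain to compound; grow alongside vehicle-treated cultures; measure growth; express inhibition against the vehicle cultures.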

[6] = NCI Yeast Anticancer Drug Screen. Data for the mlh1 rad18 strain (AID 175); details: S. cerevisiae mlh1 rad18 strain growth inhibition; at 50.0 µM; stronger effect = higher value
Outline: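 Genetically defined yeast (DNA repair-deficient) exposed to compounds; growth inhibition determined relative to vehicle.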

Measured: growth inhibition

CSc1nc(NC2OCC(O)C(O)C2O)c(Cl)c(=O)[nH]1 (stereo unspecified)
inactive: [1] -13.5% | [2] -2.1% | [3] 12.3% | [4] -4.15% | [5] 2.55% | [6] 0.75%

CC1=NN2C(=O)C(c3ccccc3)SC2=NC(C)(C)C1 (stereo unspecified)
inactive: [1] 13.1% | [2] -18.9% | [3] 4.05% | [4] 26.6% | [5] -9.15% | [6] -7.25%

CN(C)Cc1onc(-c2c(Cl)cccc2Cl)c1C(=O)O
inactive: [1] 1.3% | [2] 8.2% | [3] -9.95% | [4] 6.05% | [5] 21.2% | [6] 8.4%

COCCCNC(=O)CC(=O)NCCCOC
inactive: [1] 13.4% | [2] -2.3% | [3] 24.8% | [4] 6.55% | [5] 5% | [6] 29.4%

CC(C)(C)c1cc(C(C)(C)C)c(P(C(O[Si](C)(C)C)=C(c2ccccc2)c2ccccc2)C(O[Si](C)(C)C)=C(c2ccccc2)c2ccccc2)c(C(C)(C)C)c1
inactive: [1] -14.7% | [2] -8.45% | [3] -3.7% | [4] 5.2% | [5] -5% | [6] 15.2%

CCC(=O)OCCCC1CCCO1 (stereo unspecified)
inactive: [1] 7.85% | [2] -0.55% | [3] 1.05% | [4] -9.8% | [5] 2% | [6] -2.05%

CCNC(=O)CCN(C(=O)O)S(=O)(=O)c1ccc(NC(=O)c2ccccc2)cc1
inactive: [1] -23.2% | [2] -14.8% | [3] -2.55% | [4] 0.25% | [5] -8.7% | [6] -13.9%

NC(N)=NS(=O)(=O)c1ccc(Nc2c3ccccc3nc3c(C(=O)Nc4ccc(S(N)(=O)=O)cc4)ccc(Cl)c23)cc1
inactive: [1] -8.55% | [2] -2.1% | [3] -2.75% | [4] 29.8% | [5] -2.25% | [6] 7.85%

Cc1cc(=O)n(-c2cncc(Br)c2)[nH]1
inactive: [1] 1.5% | [2] 2.05% | [3] 1.5% | [4] -17.5% | [5] 12.4% | [6] 7.75%

CC(=O)Nc1ccc(Cc2cc([N+](=O)[O-])cc([N+](=O)[O-])c2)cc1
inactive: [1] -0.1% | [2] -14.6% | [3] 2.75% | [4] -50.9% | [5] 24.9% | [6] -18.6%

Nc1ccc2c(c1)C(=O)c1ccccc1C2=O
inactive: [1] 4.4% | [2] -1.55% | [3] -12.9% | [4] 6.55% | [5] 8.95% | [6] -0.55%

O=C(CC(=O)c1ccc(Cl)s1)C(=O)NC1C2CC3CC(C2)CC1C3 (stereo unspecified)
inactive: [1] -15% | [2] 15.9% | [3] 7.9% | [4] -26.6% | [5] 12.2% | [6] 3.55%

COc1ccccc1NC(=O)C(=O)C1C(=O)Nc2ccccc2S1=O (stereo unspecified)
inactive: [1] -14.3% | [2] -21.1% | [3] -44.6% | [4] 2.45% | [5] -41% | [6] -45.5%

O=C1c2ccccc2-c2oc(=O)c3ccccc3c21
inactive: [1] -19.9% | [2] -1.5% | [3] -6.05% | [4] -17.2% | [5] 2.2% | [6] -15.9%

O=c1cc(-c2ccccc2)[nH]c2ccc(N3CCOCC3)cc12
inactive: [1] -37.7% | [2] 0.25% | [3] -41.6% | [4] -18.9% | [5] -15.8% | [6] -31.4%

COc1ccc(C2C(=O)c3ccc(OC)cc3OC2c2cccnc2)cc1 (stereo unspecified)
inactive: [1] 14.9% | [2] -8.8% | [3] 53.7% | [4] 29.6% | [5] 45.8% | [6] 25.2%

CC(C)(C)c1ccc(C(=O)O)c(O)c1.CC(C)(C)c1ccc(C(=O)O)c(O)c1.[Cu]
inactive: [1] 24.6% | [2] 15.1% | [3] 43.4% | [4] 47.6% | [5] 2.75% | [6] 37.1%

CC(=O)/C(C=Nc1c(C)n(C)n(C)c1=O)=C(/O)c1ccccc1
inactive: [1] 0.15% | [2] 4.05% | [3] -10.4% | [4] 7.55% | [5] -19.6% | [6] 16%

COc1ccc(CCNC(=O)Cc2cc(OCc3ccccc3)c(OC)cc2[N+](=O)[O-])cc1OC
inactive: [1] 36.1% | [2] 8.4% | [3] 25.5% | [4] 0.8% | [5] -4.2% | [6] 6.9%

COc1cc(C=C2C(=O)OC(C)(C)OC2=O)cc(OC)c1OC
inactive: [1] 3.45% | [2] -22.1% | [3] -11.3% | [4] 24.3% | [5] -21.5% | [6] 9.05%

CCOC(=O)/C=C/C1(CCOC(C)=O)CCCCC1
inactive: [1] 12.8% | [2] -27.8% | [3] -2.9% | [4] 21% | [5] -4% | [6] 14.9%

OCc1ccc(O)c(CO)n1
inactive: [1] -8.85% | [2] -26.3% | [3] -3.35% | [4] 5.4% | [5] -20.6% | [6] 7.55%

C=CCc1cc(OC)ccc1O
inactive: [1] 22.3% | [2] 36.8% | [3] 30.8% | [4] -3% | [5] 22.3% | [6] 19.6%

Cc1[nH]nc(C(=O)O)c1N
inactive: [1] -18.2% | [2] -20.6% | [3] -14.6% | [4] -16.1% | [5] -13.4% | [6] -7.2%

O=C(O)c1ccc(-c2ccc(C(=O)O)cc2I)c(I)c1
inactive: [1] 25.2% | [2] 2.2% | [3] 6.25% | [4] -5.25% | [5] 0.15% | [6] 10%

Cc1cc2nnn(-c3ncccc3[N+](=O)[O-])c2cc1C
inactive: [1] 5% | [2] 5.85% | [3] -5.2% | [4] 17.8% | [5] 9.8% | [6] 19.4%

CCC(CC)=C(c1ccc(C)cc1)c1ccc(C)cc1
inactive: [1] -25.2% | [2] -12.7% | [3] -1.9% | [4] -52.8% | [5] 4.7% | [6] -12.4%

CCN(CC)CCOC(=O)c1ccc(N=Nc2ccc(O)cc2O)cc1
inactive: [1] -12.8% | [2] -2.7% | [3] -1.3% | [4] -21.7% | [5] -24.5% | [6] -17.1%

COc1cc(C=C(C#N)C#N)ccc1OC(=O)c1cc(OC)c(OC)c(OC)c1
inactive: [1] -1.5% | [2] -5.6% | [3] 15.8% | [4] 2.2% | [5] 4.45% | [6] -6.25%

Cc1ccncc1S(=O)(=O)O
inactive: [1] 14.6% | [2] 8.85% | [3] 2.3% | [4] -12.2% | [5] 1.7% | [6] 1.75%

CCOC(=O)c1c(C)[nH]c(=S)c(C#N)c1-c1ccco1
inactive: [1] 17.7% | [2] 6.15% | [3] 10.8% | [4] 4.4% | [5] -3.35% | [6] 28%

O=C1CCCC2(c3ccc([N+](=O)[O-])cc3)C1C1C(=O)CCCC12c1ccc([N+](=O)[O-])cc1 (stereo unspecified)
inactive: [1] 44% | [2] -0.6% | [3] 14.2% | [4] 12.6% | [5] 5.4% | [6] 5.5%

O=C(O)/C=C/C(O)C1CCCCC1 (stereo unspecified)
inactive: [1] -31.1% | [2] -8.35% | [3] -0.95% | [4] -23.1% | [5] 1.05% | [6] -4.65%

CS(=O)(=O)c1ccc(N2CCCCC2)c([N+](=O)[O-])c1
inactive: [1] 29.9% | [2] 6.05% | [3] 27.6% | [4] 16.7% | [5] 10.9% | [6] -4.9%

COCCCNC(=O)c1nc2ccccc2c(=O)n1NC(=O)Cc1ccccc1
inactive: [1] -14.1% | [2] -19.8% | [3] 7% | [4] 4.35% | [5] 0.3% | [6] -7.75%

N#CCN1C(=O)c2ccccc2C1=O
inactive: [1] 6% | [2] -2.85% | [3] 1.45% | [4] 2.15% | [5] 3.15% | [6] -15.8%

CCOC(=O)C(CC)C1=CCCCC1 (stereo unspecified)
inactive: [1] -21% | [2] -48.7% | [3] -11.2% | [4] 12.3% | [5] -11.2% | [6] -8.55%

N#Cc1ccc(C=NC23CC4CC(CC(C4)C2)C3)cc1
inactive: [1] -12% | [2] -10% | [3] -6.7% | [4] 2.4% | [5] -2% | [6] -4.1%

N#C/C(=C\c1ccccc1)c1cccc(Br)c1
inactive: [1] 3.9% | [2] -6.1% | [3] 17.4% | [4] -22.9% | [5] 48.1% | [6] -1%

CCN(CC)CCCNc1ccc([N+](=O)[O-])c2nc3ccccc3c(N)c12
inactive: [1] 21.4% | [2] -0.2% | [3] 15.8% | [4] 32.9% | [5] -17.1% | [6] 63.8%

Oc1cc(CN2COc3ccccc32)c(O)cc1CNC1CCCCC1
inactive: [1] -6.65% | [2] -4.95% | [3] -25.6% | [4] 62.5% | [5] -33.7% | [6] -12.3%
